Reference: PubChem BioAssay AID1672 (Johns Hopkins Ion Channel Center, 2009)
About 2,600 (0.84%) of roughly 310,000 compounds were called active. Only a selection was taken, and actives are over-represented in it overall. Values without a mark were called inactive.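 How the source made its calls: active means fluorescence ratio B-score at or below minus 3 SD of library scores, with starting-brightness B-score within 2 SD (cut at about -4.2 in these data); inactive means the rest.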

target: Inward rectifier potassium channel 2 (Mus musculus) (UniProt P35561); test: blocks the mouse Kir2.1 inward-rectifier potassium channel (AID 1672); conditions: HEK293-Kir2.1, FluxOR thallium flux fluorescence; at 10 µM; active compounds read low;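 further: channel flux triggered by added potassium and thallium sulfate stimulus; B-score of peak minus minimum fluorescence over baseline after thallium stimulus; more negative B-score means stronger Kir2.1 block with less thallium influx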
Sequence (P35561 whole entry, looked up): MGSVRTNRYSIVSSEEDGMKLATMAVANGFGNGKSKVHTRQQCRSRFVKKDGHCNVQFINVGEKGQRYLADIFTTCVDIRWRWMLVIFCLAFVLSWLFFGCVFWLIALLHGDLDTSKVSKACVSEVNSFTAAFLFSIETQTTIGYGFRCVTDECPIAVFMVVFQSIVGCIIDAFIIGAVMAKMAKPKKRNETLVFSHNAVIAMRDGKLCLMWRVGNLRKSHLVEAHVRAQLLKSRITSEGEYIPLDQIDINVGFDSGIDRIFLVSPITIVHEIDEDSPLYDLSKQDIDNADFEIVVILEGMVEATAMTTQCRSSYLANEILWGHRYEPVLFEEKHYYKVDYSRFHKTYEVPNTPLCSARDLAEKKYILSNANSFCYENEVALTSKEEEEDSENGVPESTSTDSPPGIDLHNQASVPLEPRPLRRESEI

SMILES | B-score
C/C=C(/C)C(=O)OC1Cc2c(ccc3ccc(=O)oc23)OC1(C)C (stereo not given) | -6.49 (active)
CCN(CC(=O)Nc1ccccc1C(F)(F)F)C(=O)CSCc1c(C)noc1C | -0.18
CCNC(=S)NNC(=O)C1CCN(Cc2ccccc2)CC1 | -0.93
COCCCNC(=S)N(Cc1ccccc1)Cc1ccc(F)cc1 | -4.64 (active)
Cc1ccn2c(=O)c(NC(=O)c3cccc4ccccc34)c(C)nc2c1 | -0.25
CCc1ccc(C(=O)NNC(=O)C2CCN(c3ncnc4sc(C)c(C)c34)CC2)cc1 | -1.35
COc1ccc(/C=N/NC(=O)c2cc(-c3cccc(C)c3)nc3ccccc23)cc1O | -0.5
CC(C)(C)N(CC#CCC(O)(c1ccccc1)C1CCCC1)CCO (stereo not given) | -0.14
CCn1cc(CCC(=O)NCc2ccc(F)cc2)c2ccccc21 | -6.18 (active)
CSCC(=O)N1CCCC(C(=O)c2cc(F)ccc2F)C1 (stereo not given) | 1.27
COc1ccc(S(=O)(=O)N2CCCCC2)cc1NC(=O)c1cc([N+](=O)[O-])ccc1N1CCOCC1 | -0.55
O=C1c2ccccc2C(=O)c2c1cccc2N1CCN(C/C=C/c2ccccc2)CC1 | 1.06
Cc1nnc(SCC(=O)N2CCOCC2)[nH]c1=O | -0.42
OCCNCc1cccc(OCc2ccccc2Cl)c1 | -5.85 (active)
O=C(Nc1ccccc1N1CCCC1)c1ccc(F)c(S(=O)(=O)N2CCOCC2)c1 | -1.53
Cc1cc(NC(=O)CCS(=O)(=O)c2ccc(F)cc2)no1 | -0.47
C=CCOc1cccc(C2C(C(=O)c3ccc(C)o3)=C(O)C(=O)N2c2nnc(C)s2)c1 (stereo not given) | -2.11
Cn1c(SCC(=O)N2CCCc3ccccc32)nc2ccccc2c1=O | -6.03 (active)
CN(C)S(=O)(=O)c1ccc(N2CCCC2)c(C(=O)Nc2ccc(Br)cc2F)c1 | -0.29
COc1ccc(C(CCNCc2ccccc2F)c2ccc(F)cc2)cc1 (stereo not given) | -9.19 (active)
COc1cc(NC(=O)c2cccnc2SC)cc(OC)c1 | -1.22
CCC(C)NC(=O)c1ccc(N2CCC3(CC2)OCCO3)c([N+](=O)[O-])c1 (stereo not given) | 0.4

SMILES | B-score
CCN(CC)c1ccc(S(=O)(=O)N2CCCCC2)cc1NC(=O)C1=COCCO1 | 1.68
O=S(=O)(NCCCc1ccccc1)c1ccc(Br)cc1 | -0.26
CC(=O)N1CCN(C(=O)c2cc(-c3ccc(C)o3)nc3ccccc23)CC1 | 0.63
COc1ccccc1NC(=O)C(C)OC(=O)c1ccc(-n2cnnn2)cc1 (stereo not given) | 1.19
COc1ccccc1-c1n[nH]c2c1[C@H](C)CC[C@H]2C(C)C | -5.83 (active)
COc1ccccc1NS(=O)(=O)c1ccc(C(=O)N2CCN(c3ccccc3O)CC2)cc1 | -0.57
COc1ccccc1CCNC(=O)C(=O)NCCC1CCCCN1S(=O)(=O)c1cccs1 (stereo not given) | -1.17
CCCC(O)(c1ccc(OC)cc1)C(CN(C)C)c1ccccc1 (stereo not given) | -2.85
Cc1ccc(NC(=O)C2CC(=O)N(c3ccc4c(c3)OCCO4)C2)cc1S(=O)(=O)N1CCCCCC1 (stereo not given) | -0.57
O=C(NN1CCOCC1)c1cccc(F)c1 | 0.11
CSc1c(SCc2ccccc2)cnn(Cc2ccccc2)c1=O | -5.77 (active)
CC(=O)N1C(C)c2ccccc2C(C)(C)CC12CCCCC2 (stereo not given) | -6.43 (active)
COc1cc(/C=N/O)cc(Br)c1OS(=O)(=O)c1ccc(C)cc1 | -10.4 (active)
Cc1cc(NC(=O)C(C)SCC(=O)Nc2ccccc2N2CCCCC2)no1 (stereo not given) | -4.17
CCn1c(SCC(=O)c2ccc3ccccc3c2)nnc1-c1cccs1 | -2.71
CCCCOC(=O)Cn1c(=O)n(CC(=O)OCCCC)c2cc(C)ccc21 | -7 (active)
COc1ccccc1NC(=O)Nc1nc(CC(=O)Nc2ccccc2F)cs1 | -0.89
Cc1cccc2c1N(CCOc1ccccc1)C(=O)C2=O | -0.18
OCCNCCOc1ccc(Cl)c(Cl)c1 | 0.04
O=C(Nc1ccc2nc3n(c(=O)c2c1)CCCC3)c1ccc(Cl)nc1 | -0.4
CCn1c(Cc2cccs2)nnc1SCC(=O)c1ccc(C)cc1 | -4.88 (active)
O=C(COc1ccccc1Cl)Nc1ccccc1C(=O)NC1CC1 | -1.39

SMILES | B-score
CC1=NCCN1S(=O)(=O)c1cccc([N+](=O)[O-])c1 | 0
COCCNC(=O)COc1ccc(N(C)S(=O)(=O)c2ccc3ccccc3c2)cc1 | -5.91 (active)
CCN(CC)CCn1cnc2c1c(=O)[nH]c(=O)n2Cc1ccccc1 | 0.13
O=C1[C@H]2[C@@H](c3ccc(Cl)cc3)N3C(=O)N(c4cccc(F)c4)C(=O)[C@@]3(Cc3ccccc3)[C@H]2C(=O)N1C1CCCCC1 | 1.66
CCN(CC)C(=O)CN(c1cccc([N+](=O)[O-])c1)S(=O)(=O)c1ccccc1 | 1.08
Cc1noc(C)c1CSCC(=O)Nc1ccc(Br)cc1Cl | 0.74
CC1(C)NC(=O)N(CCCCSc2ccc(Cl)cc2)C1=O | -6.38 (active)
Cc1ccc(S(=O)(=O)CCC(=O)Nc2nnc(CC(C)C)s2)cc1 | 0.9
O=S(=O)(Nc1cccc(-c2ccc(N3CCOCC3)nn2)c1)c1ccc(Cl)c(Cl)c1 | 0.82
CN(Cc1ccccc1F)C(=O)C(Cc1ccccc1)NC(=O)c1ccccc1 (stereo not given) | -1.09
O=C(COC(=O)c1ccc(F)cc1)Nc1nc2ccc([N+](=O)[O-])cc2s1 | -0.31
CCC(C(=O)OCCN(CC)CC)c1ccccc1 (stereo not given) | 0.4
Nc1ccccc1/C=N\N=C/c1ccccc1N | -1.02
CC(O)CNCCOc1cccc(Oc2ccccc2)c1 (stereo not given) | -2.96
COc1ccc(C(=O)Nc2cccc(NC(=O)c3ccc(OC)cc3OC)n2)c(OC)c1 | 1.64
c1ccc(-c2ccc(OCCN3CCOCC3)cc2)cc1 | -0.1
Brc1cnc2ccccc2c1N1CCCCC1 | 0.77
CC(C)(C)NCC(O)COc1cccc2[nH]c(=O)[nH]c12 (stereo not given) | 1.46
O=C1Nc2cc(C(=O)N3CCC(N4CCCCC4)CC3)ccc2S/C1=C\c1ccccc1 | -5.53 (active)
COc1ccc(C(=O)c2c3ccc([N+](=O)[O-])cc3[n+]([O-])n2CCCN)cc1 | 0.68
CCCOc1ccc(C(=O)CCC(=O)OC(C)C(=O)Nc2ccc(NC(C)=O)cc2)cc1 (stereo not given) | 0.42
